One experiment concerns HEK293. Description: Cytotoxic Profiling of Annotated Libraries Using Quantitative High-Throughput Screening (AID 1296008). Also: potency is read from the fitted curve at half-maximal effect. As to max response: % is scaled to controls: 0 for no effect and ±100 for the full control effect. The settings on record: Five cell lines viability, CellTiter-Glo ATP luminescence, 48-72 h; max response: active compounds read low. In a few lines: (§1)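 Compounds were pin-transferred onto cells and incubated 48 or 72 hr at 37 degree Celsius, 95% humidity. CellTiter-Glo was added, plates sat 10 min at room temperature, then ATP-coupled luminescence was imaged as the viability read-out.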

The test system of experiment [1] is HaCat. The description is as above. The settings on record: Five cell lines viability, CellTiter-Glo ATP luminescence, 48-72 h; max response: active compounds read low. In a few lines: as §1
Another experiment deals with KB-3-1. Described as above. The following applies: Five cell lines viability, CellTiter-Glo ATP luminescence, 48-72 h; max response: active compounds read low. In a few lines: as §1
For orientation: In ATP-based viability assays light output follows the ATP content of the culture.

For another experiment, the system named is NIH3T3. The experiment is described as above. The settings on record: Five cell lines viability, CellTiter-Glo ATP luminescence, 48-72 h; max response: active compounds read low. In a few lines:
as §1

Experiment [2] deals with HACAT. The experiment can be described thus: qHTS assay to identify novel small-molecules to repurpose for Merkel cell carcinoma treatment (AID 1296009). The settings on record: MCC and control cell lines, CellTiter-Glo viability, 72 h; series mostly up to 44.8 µM. In a few lines: (§2)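 qHTS format: cells treated with library compounds in DMSO across 8 (NPC) or 11 (MIPE) concentrations. Readout after 72 hr at 37 degree celsius was CellTiter-Glo luminescence.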

For the next experiment, the system named is HEK293T. Described as above. The settings on record: MCC and control cell lines, CellTiter-Glo viability, 72 h; at 44.8 µM (top of the series) unless noted. In a few lines:
as §2

Structures are written as SMILES. Results filed as inconclusive are left out. Unmarked numbers belong to inactive results. Active and inactive are the calls of the source. Calls follow the shape of the dose curve; as a rule, active = well fitted inhibition curve with a large enough effect; inconclusive = small, poorly fitted or top-dose-only effect; inactive = flat fitted curve, though single readings scatter.

Among the data in PubChem BioAssay (NCATS) are max response, outcome and Potency values, retold here.
Also: nearly all actives have a fitted effect of over 60% in size.

For the compound `COC(=O)C1=CO[C@@H](O[C@@H]2O[C@H](CO)[C@@H](O)[C@H](O)[C@H]2O)[C@@H]2C(COC(C)=O)=C[C@H](O)[C@H]12`, the max response with HEK293 was -2.65%. The result in the experiment on HaCat [1], in the experiment with KB-3-1 and with NIH3T3 was inactive.

Regarding `CC(=O)OC1/C(C)=C/C(=O)C(OC(C)=O)C(C)(C)/C=C/C(C)C(=O)C2(OC(C)=O)CC(C)C(OC(=O)c3ccccc3)C12` (configuration not stated), the max response in the experiment on HEK293 was -22.9%; with HaCat [1], -9.17%; in the experiment on NIH3T3, -16.3%. The call with KB-3-1 was inactive.

Take `O=C(/C=C/c1cccc(S(=O)(=O)Nc2ccccc2)c1)NO`: the Potency in the experiment with HEK293 is 3.99 µM (active); in the experiment with HaCat [1], 5.02 µM (active); in the experiment with KB-3-1 it was 2.82 µM (active); in the experiment on NIH3T3 it was 7.96 µM (active).

As to `C[C@@H]1COCCN1c1cc(C2(S(C)(=O)=O)CC2)nc(-c2cccc3[nH]ccc23)n1`, the Potency is 1.46 µM (active) in the experiment on HEK293, 5.8 µM (active) in the experiment with HaCat [1], 2.59 µM (active) in the experiment on KB-3-1 and 2.06 µM (active) with NIH3T3.

Take `Cc1[nH]c2ccccc2c1C1=C(NCCc2ccc(F)cc2)C(=O)N(C)C1=O`: the values for the max response in the experiment on HEK293 and in the experiment on KB-3-1 were -22.2% and -15.2%, respectively. In addition, the Potency in the experiment on HaCat [1] is 8.2 µM (active); with NIH3T3, 14.6 µM (active).

As to `O=C(C(c1ccccc1)c1ccccc1)N1CCN(CC(O)COc2cccc3ncccc23)CC1` (configuration not stated), the Potency in the experiment with HEK293 is 6.51 µM (active). The results for the max response in the experiment on HaCat [1], in the experiment on KB-3-1 and in the experiment on NIH3T3 were -24.2%, -28.1% and -26.9%, respectively.

In the case of `COC1C(CO)OC(n2cnc3c(=O)[nH]cnc32)C1O` (configuration not stated), the max response in the experiment on HEK293 is 0.852%; in the experiment with HaCat [1], -1.42%; with KB-3-1, 2.15%; in the experiment on NIH3T3, -5.01%.

Take `C=C(C(=O)O)C1CCC2(C)CCCC(C)(O)C2C1` (configuration not stated): the max response with HEK293 was -4.4%. For the same compound, the compound was called inactive in the experiment with HaCat [1], in the experiment with KB-3-1 and with NIH3T3.

`COC(=O)c1c(C)cc(OC(=O)c2c(C)cc(OC)cc2OC)cc1O[C@@H]1O[C@H](CO)[C@@H](O)[C@H](O)[C@H]1O`: the max response in the experiment on HEK293 was -0.971%; with HaCat [1], -0.836%; with KB-3-1, -1.14%; in the experiment on NIH3T3 it was -1.71%.

For the compound `CCC1C(=O)OC23C=C[C@@H]4C(C(=O)O)=CO[C@H](O[C@@H]12)[C@@H]43` (some centres not stated), the max response in the experiment on HEK293 was -24.7%; in the experiment with HaCat [1], 2.84%; in the experiment on KB-3-1 it was -1.99%; in the experiment with NIH3T3, 0.895%.

On to `OCc1ccc(O[C@@H]2O[C@H](CO)[C@@H](O)[C@H](O)[C@H]2O)cc1`, for which the max response with HEK293 was -0.162%; in the experiment on KB-3-1, -3.37%; with NIH3T3, 2.54%. Besides, the compound was classed as inactive with HaCat [1].

For the compound `NC1(C(=O)NC(CCO)c2ccc(Cl)cc2)CCN(c2ncnc3[nH]ccc23)CC1` (configuration not stated), in the experiment on HEK293, the Potency is 1.03 µM (active). Besides, the max response is -41.5% with HaCat [1] and -13.8% in the experiment on KB-3-1. Besides, the compound was classed as inactive in the experiment on NIH3T3.

As to `Cc1ccc(S(=O)(=O)n2ccc(-c3c(-c4ccc(Cl)cc4)noc3C)n2)cc1`, the Potency in the experiment on HEK293 was 4.11 µM (active). The compound was called inactive with HaCat [1]. Further, the max response in the experiment with KB-3-1 is -24.7%; in the experiment on NIH3T3, -14.9%. Also, in the experiment on HACAT [2], the Potency entry was “inactive”.

For `CS(=O)(=O)c1ccc(-c2nnc(/C=C/c3nnc(-c4ccc(C#N)cc4)o3)n2-c2ccccc2Cl)nc1`, the Potency in the experiment on HEK293 was 11.6 µM (active). In addition, the compound was classed as inactive in the experiment with HaCat [1]. The max response was 2.94% in the experiment on KB-3-1 and -6.1% in the experiment on NIH3T3. Moreover, in the experiment on HACAT [2], the Potency entry was “inactive”.

`C[C@@H]1CCN(C(=O)N2CCCC2)C[C@@H]1N(C)c1ncnc2[nH]ccc12`: the values for the max response in the experiment with HEK293, in the experiment on KB-3-1 and in the experiment on NIH3T3 were -16.9%, 6.14% and -9.02%, respectively. In addition, in the experiment on HaCat [1], the result was inactive. In addition, the Potency entry in the experiment on HACAT [2] is “inactive”.

In the case of `O=C(O)[C@H](Cc1ccc(Nc2nccc3ccncc23)cc1)NC1=C(Br)C(=O)C12CCCCC2`, in the experiment on HEK293, the max response is -11.7%. Also, the outcome in the experiment with HaCat [1] and in the experiment on KB-3-1 was inactive. Besides, in the experiment on HACAT [2], the Potency entry is “inactive”.

In the case of `Oc1ccc2nc(CN3CCC(Cc4ccccc4F)CC3)[nH]c2c1`, the max response in the experiment with HEK293 was -10.9%; in the experiment with KB-3-1 it was -7.21%; in the experiment with NIH3T3 it was -12%. For the same compound, the result with HaCat [1] was inactive. Besides, in the experiment on HACAT [2], the Potency result is “inactive”.

`CC1=CC(=O)[C@]2(O[C@@H]3O[C@@H](C)[C@H](O)[C@@H](O)[C@H]3OC(=O)/C=C/c3ccccc3)C=CO[C@@H](O[C@@H]3O[C@H](CO)[C@@H](O)[C@H](O)[C@H]3O)[C@H]12`: the figures for the max response in the experiment on HEK293 and in the experiment with KB-3-1 were -1.41% and 8.78%, respectively. The compound was called inactive in the experiment on HaCat [1] and in the experiment on NIH3T3. For the same compound, the Potency result in the experiment with HACAT [2] was “inactive”.

Consider `COC(=O)CC(O)CC(O)/C=C/c1c(C)ccc2c1C(O)CC(C)C2` (configuration not stated), for which the call in the experiment on HEK293, with KB-3-1, in the experiment with NIH3T3 and in the experiment on HEK293T was inactive. Besides, the max response in the experiment with HaCat [1] was -0.771%.

Regarding `COc1ccc([C@@]2(O)c3c(ccc(CC=C(C)C)c3O)NC(=O)[C@@H]2OC)cc1`, the compound was classed as inactive with HEK293, with HaCat [1] and in the experiment with HEK293T. For the same compound, the values for the max response in the experiment with KB-3-1 and with NIH3T3 were 8.3% and 4.4%, respectively. Also, the Potency entry with HACAT [2] is “inactive”.

Regarding `O=C(CO)[C@@H](O)[C@H](O[C@@H]1O[C@H](CO)[C@H](O)[C@H](O)[C@H]1O)[C@H](O)CO`, the compound was called inactive with HEK293 and with HEK293T. In addition, the max response with HaCat [1] was -14%; in the experiment on KB-3-1 it was 5.5%.
